Several values for one entry are separate records, joined by “and”; a condition that tells them apart may be missing. Identical values can stand only once. Counter-ions that a name gives are not always drawn.
Legend:
Experiment in all cases: cell viability relative to vehicle control; higher = less cytotoxic
Conditions in all cases: 10 µM
K562 = tested on: K562
Summary of the method: (§1)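 CRISPR-edited SRSF2 P95 mutant and isogenic wild-type clones of four leukaemia lines were screened against Selleck bioactive, kinase and epigenetic probe libraries, with identity-inconsistent compounds removed. Compounds were acoustically dispensed into 384-well plates at a single 10 µM dose, with 2000 cells in 50 µL medium per well. After 48 h, supernatant was removed and CellTiter-Glo luminescence was read. Viability was expressed as percent of the on-plate DMSO vehicle control, analysed in Genedata Screener.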

MARIMO = tested on: MARIMO
Summary of the method: as §1

MOLM14 = tested on: MOLM14
Summary of the method: as §1

OCI-AML2 = tested on: OCI-AML2
Summary of the method: as §1

SMILES | cell viability (K562; SRSF2 genotype: SRSF2 P95H/wt) | cell viability (K562; SRSF2 genotype: SRSF2 wt/wt) [%] | cell viability (MARIMO; SRSF2 genotype: SRSF2 P95H/wt) [%] | cell viability (MARIMO; SRSF2 genotype: SRSF2 wt/wt) [%] | cell viability (MOLM14; SRSF2 genotype: SRSF2 P95H/wt) [%] | cell viability (MOLM14; SRSF2 genotype: SRSF2 wt/wt) [%] | cell viability (OCI-AML2; SRSF2 genotype: P95H/wt) [%] | cell viability (OCI-AML2; SRSF2 genotype: wt/wt) [%]
C[N+](C)(C)CC(O)CC(=O)[O-] (racemic) [DL-Carnitine hydrochloride] | 101% and 105% | 98.8 | 98.4 | 106 | 98.1 | 103 | 102 | 101
COc1cc(CO)ccc1O [Vanillyl Alcohol] | 97.3% and 89.7% | 88.8 | 94.9 | 100 | 92.1 | 95.9 | 92.4 | 91.7
COc1ccc(S(=O)(=O)N(CCO)c2ccccc2CN(C)C/C=C/c2ccc(Cl)cc2)cc1 [KN-93 Phosphate] | 38.5% and 44% | 51.6 | 33.5 | 27.9 | 45.5 | 41.8 | 35.6 | 33.4
CC(C)=CC[C@@H](O)C1=CC(=O)c2c(O)ccc(O)c2C1=O [Shikonin] | 1.68% and 0.52% | 0.87 | 0.3 | 0.35 | 0.44 | 0.28 | 0.19 | 0.25
O=C(O)C(Cc1ccccc1[N+](=O)[O-])=NNc1nc(-c2ccc(Cl)c(Cl)c2)cs1 | 95.8% and 93.5% | 87.9 | 94.2 | 114 | 91.8 | 92.2 | 84.8 | 94
C/C(=C\C(=O)OCCCCCCCCC(=O)O)C[C@@H]1OC[C@H](C[C@@H]2O[C@H]2[C@@H](C)[C@H](C)O)[C@@H](O)[C@H]1O [Mupirocin] | 98.8% and 99.8% | 101 | 103 | 103 | 97.7 | 103 | 100 | 92
C[C@@H](Oc1cc(-c2cnn(C3CCNCC3)c2)cnc1N)c1c(Cl)ccc(F)c1Cl | 1.39% and 1.02% | 1.8 | 23.6 | 16.2 | 0.46 | 0.63 | 0.4 | 1.89
Cc1nc(-c2ccc(OCC(C)C)c(C#N)c2)sc1C(=O)O [Febuxostat (Uloric)] | 93.4% and 98.2% | 100 | 102 | 111 | 107 | 105 | 119 | 123
OCC1OC(Oc2ccc(O)cc2)C(O)C(O)C1O (stereo not drawn) [alpha-Arbutin] | 99.8% and 105% | 98.6 | 104 | 111 | 103 | 109 | 98.8 | 101
O=C(Nc1nc2cccc(-c3ccc(CN4CCS(=O)(=O)CC4)cc3)n2n1)C1CC1 | 89.3% and 94.9% | 84.5 | 71.2 | 73 | 48.1 | 45.3 | 20.1 | 41.7
CCOc1ccc(NC(C)=O)cc1 [Phenacetin] | 98.6% and 97.2% | 91.5 | 89.6 | 92.5 | 98.4 | 95.8 | 88.3 | 93.4
C=C1CCC2C(C)(COC(=O)CCC(=O)O)C(OC(=O)CCC(=O)O)CCC2(C)C1C=CC1=CCOC1=O (stereo not given) [Dehydroandrographolide Succinate] | 114% and 108% | 111 | 101 | 101 | 109 | 107 | 106 | 105
CN1C(N)=N[C@](C)(c2cc(NC(=O)c3ccc(F)cn3)ccc2F)CS1(=O)=O [Verubecestat (MK-8931)] | 92.7% and 98.7% | 98.3 | 88.9 | 96.1 | 94.4 | 100 | 99.9 | 97.1
COc1ccc2c3c1O[C@H]1C[C@@H](O)C=C[C@@]31CCN(C)C2 [Galanthamine] | 103% and 106% | 99.9 | 102 | 106 | 97.9 | 105 | 109 | 95
Cn1cc(C2=C(c3cccc(N)c3)C(=O)NC2=O)c2ccccc21 | 51.4% and 36.7% | 58.5 | 65.4 | 86 | 59.8 | 72.1 | 78.8 | 101
CCCCCCOC(=O)NC(=N)c1ccc(NCc2nc3cc(C(=O)N(CCC(=O)OCC)c4ccccn4)ccc3n2C)cc1 [BIBR-1048 (Dabigatran)] | 67% and 66.3% | 67.2 | 55.2 | 55 | 0.49 | 0.53 | 55 | 35.7
Nc1nc(Nc2ccc(S(N)(=O)=O)cc2)nn1C(=O)c1c(F)cccc1F | 41.2% and 43.9% | 31.2 | 10.8 | 7.19 | 3.09 | 0.41 | 2.63 | 12
COc1ccc(CC(C)NCC(O)c2ccc(O)c(NC=O)c2)cc1 (stereo not given) [Formoterol hemifumarate] | 97.2% and 93.9% | 91.5 | 89.5 | 98.5 | 86.6 | 85.8 | 106 | 101
Cc1cn(CCN2CCN(c3ccccc3-c3cc(C#N)cc(C(=O)NCCCN4CCCC4)c3)CC2)c2ccccc12 | 0.16% and 0.18% | 0.16 | 0.17 | 0.22 | 0.12 | 0.12 | 0.03 | 0.1
C=C(CCC=C(C)C)[C@H]1CC[C@]2(C)[C@@H]1[C@H](O)C[C@@H]1[C@@]3(C)CC[C@H](O[C@@H]4O[C@H](CO)[C@@H](O)[C@H](O)[C@H]4O[C@@H]4O[C@H](CO)[C@@H](O)[C@H](O)[C@H]4O)C(C)(C)[C@@H]3CC[C@]12C [Ginsenoside Rk1] | 107% and 97.8% | 107 | 105 | 104 | 108 | 104 | 100 | 104

SMILES | cell viability (K562; SRSF2 genotype: SRSF2 P95H/wt) | cell viability (K562; SRSF2 genotype: SRSF2 wt/wt) [%] | cell viability (MARIMO; SRSF2 genotype: SRSF2 P95H/wt) [%] | cell viability (MARIMO; SRSF2 genotype: SRSF2 wt/wt) [%] | cell viability (MOLM14; SRSF2 genotype: SRSF2 P95H/wt) [%] | cell viability (MOLM14; SRSF2 genotype: SRSF2 wt/wt) [%] | cell viability (OCI-AML2; SRSF2 genotype: P95H/wt) [%] | cell viability (OCI-AML2; SRSF2 genotype: wt/wt) [%]
C=CC(=O)Nc1cccc(Oc2nc(Nc3ccc(N4CCN(C)CC4)cc3OC)ncc2Cl)c1 | 102% and 107% | 103 | 85.8 | 98.7 | 57.6 | 84.8 | 92 | 83.9
COc1ccc(-c2nc(-c3cc(C(F)(F)F)cc(C(F)(F)F)c3)n(Cc3ccc(C(N)=O)cc3)c2-c2ccc(OC)cc2)cc1 [Apoptozole] | 80.8% and 87.7% | 80.8 | 89.9 | 88.9 | 88.5 | 90.3 | 69.4 | 84.9
CCc1cc(/C(C)=N/OCc2ccc(C3CCCCC3)c(C(F)(F)F)c2)ccc1CN1CC(C(=O)O)C1 [BAF312 (Siponimod)] | 86.8% and 89.2% | 87 | 79.3 | 67.2 | 66.5 | 66.3 | 48.1 | 49.8
COc1ccccc1 [Anisole] | 96.8% and 90.2% | 102 | 98.6 | 101 | 94.6 | 101 | 99.5 | 110
CN(C)CCOC(c1ccccc1)c1ccccc1 [Diphenhydramine HCl (Benadryl)] | 91.2% and 88.2% | 85.9 | 76.8 | 91.7 | 88.3 | 85.8 | 87.8 | 92.3
CC1=C(/C=C/C(C)=C/C=C/C(C)=C/C=C/C=C(C)/C=C/C=C(C)/C=C/C2=C(C)CCCC2(C)C)C(C)(C)CCC1 [Beta Carotene] | 100% and 103% | 92 | 93.3 | 101 | 93.8 | 98 | 98.3 | 105
CC(C)c1noc(N2CCC(COc3ccc(-c4ccc(S(C)(=O)=O)cc4)nc3)CC2)n1 | 59.8% and 77.2% | 70.5 | 70 | 34.1 | 90.4 | 95.7 | 28.4 | 36.8
O=C(O)CC(O)C(=O)O (stereo not given) [Malic acid] | 82.4% and 82.1% | 83.7 | 99.6 | 88.9 | 77.2 | 101 | 102 | 104
Cc1ccsc1C(=CCCN1CCC[C@@H](C(=O)O)C1)c1sccc1C [Tiagabine] | 100% and 93.4% | 96.7 | 91.8 | 109 | 97 | 101 | 89 | 111
O=C(O)CNC(=O)c1ccccc1 [Hippuric acid] | 103% and 104% | 106 | 101 | 112 | 98.4 | 107 | 103 | 101
CC[C@H]1OC(=O)[C@H](C)[C@@H](O[C@H]2C[C@@](C)(OC)[C@@H](O)[C@H](C)O2)[C@H](C)[C@@H](O[C@@H]2O[C@H](C)C[C@H](N(C)C)[C@H]2O)[C@](C)(O)C[C@@H](C)CN(C)[C@H](C)[C@@H](O)[C@]1(C)O [Azithromycin] | 90.3% and 86.4% | 89.5 | 83.2 | 90.4 | 92.1 | 89.4 | 75.7 | 82.3
Cc1nc(Nc2ccc(F)cc2)nc(N2CCc3ccccc3C2C)c1C (stereo not given) [Revaprazan Hydrochloride] | 66.5% and 73.7% | 68.7 | 67.6 | 56.4 | 63.3 | 72.5 | 75 | 67.2
CCCC(CCC)C(N)=O [Valpromide] | 96.1% and 94.6% | 100 | 99.5 | 101 | 102 | 99.5 | 95 | 107
Cn1ncc(Cl)c1-c1cc(C(=O)N[C@H](CN)Cc2ccc(F)c(F)c2)oc1Cl | 73.1% and 71.1% | 79.8 | 64.1 | 59.3 | 31.9 | 31.4 | 51.1 | 50.4
CN1CCC(=C2c3ccccc3CC(=O)c3sccc32)CC1 [Ketotifen fumarate (Zaditor)] | 104% and 101% | 97.7 | 94.7 | 104 | 94.6 | 101 | 91 | 107
CNC1CCC(N(Cc2cccc(-c3ccncc3)c2)C(=O)c2sc3ccccc3c2Cl)CC1 (stereo not given) [Smoothened Agonist (SAG) HCl] | 18.8% and 30.6% | 29.8 | 53.8 | 51.4 | 36.6 | 48.6 | 3.18 | 26.1
O=C1CN(/N=C/C=C/c2ccc([N+](=O)[O-])o2)C(=O)N1 [Furagin] | 105% and 103% | 104 | 93.7 | 107 | 105 | 108 | 101 | 108
Cc1ccc2nc(CN(CCN(Cc3nc4ccc(C)cc4[nH]3)Cc3nc4ccc(C)cc4[nH]3)Cc3nc4ccc(C)cc4[nH]3)[nH]c2c1 | 1.04% and 0.84% | 1.19 | 0.68 | 0.61 | 0.58 | 0.53 | 0.47 | 0.63
Cc1nc(NC(=O)N2CCC[C@H]2C(N)=O)sc1-c1ccnc(C(C)(C)C(F)(F)F)c1 [Alpelisib (BYL719)] | 93.3% and 102% | 90.4 | 55.6 | 52.6 | 52.6 | 65.1 | 32.2 | 41
CC1(C)CC[C@]2(C(=O)O)CC[C@]3(C)C(=CC[C@@H]4[C@@]5(C)C[C@@H](O)[C@H](O)C(C)(C)[C@@H]5CC[C@]43C)[C@@H]2C1 [Maslinic acid] | 84.2% and 80.1% | 84.5 | 91.3 | 108 | 90.7 | 86.9 | 77 | 82.2

Reference: the supplement of paper PMC10981050
